The text below walks through data of PubChem BioAssay (NCI).

Molecules are shown by their SMILES. Compounds without any hit were thinned out: in the full panel of roughly 83,000, 20% have a hit.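 Assay: single dose, 48 h. Readout: percent growth (0 = no net growth; negative = cell death). Active: <10.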 Values without a mark were called inactive. Activity calls are given as the source filed them.

What all share (assay): NCI-60 one-dose screen, 48 h (100 = growth as untreated, 0 = no growth, -100 = all killed)
Conditions in all cases: 10 µM unless noted

Assay [1] has as its system NCI-H23 lung.
Assay [2] relates to NCI-H226 lung.
For assay [3], the system named is NCI-H322M lung.
Assay [4] concerns HOP-62 NSCLC.
The subject of assay [5] is NCI-H460 lung.
The subject of assay [6] is HOP-92 NSCLC.
For assay [7], the system named is NCI-H522 lung.
The test system of assay [8] is A549/ATCC NSCLC.
The test system of assay [9] is 786-0 renal.
The subject of assay [10] is COLO 205 colon.
Assay [11] concerns DU-145 prostate.
For assay [12], the system named is K-562 leukemia.
The subject of assay [13] is MALME-3M melanoma.
The subject of assay [14] is MDA-MB-231 breast.
In assay [15] the test system is SF-268 CNS.
Assay [16] concerns SF-295 CNS.
For assay [17], the system named is SF-539 CNS.
Assay [18] has as its system UACC-257 melanoma.
In assay [19] the test system is M14 melanoma.

On to `CCN1C(=O)N(CC)C2C1NN=c1s/c(=C3\C(=O)Nc4ccccc43)c(=O)n12` (configuration not stated), for which the growth in [1] was 37.3%; in assay [2], 93.2%; in assay [3] it was 43.5%; in [4], 5.9% (active); in assay [5] it was 9.09% (active); in [6] it was -4.18% (active). Further, the growth was 2.21% (active) in [7]; 28.8% in [8]; 27.7% in [9]; -25.1% (active) in assay [10]; 14.9% in assay [11]; 2.13% (active) in assay [12]. The growth in [13] was 19%; in assay [14], 25%; in assay [15], 67.1%; in assay [16], 8.72% (active); in assay [17], -34.1% (active); in assay [18], 80.4%. Further, in assay [19], the growth was 20.1%.
`c1ccc(Cn2nc3c(c2-c2ccccc2)-c2oncc2CC3)cc1`: the growth in assay [1] was 87.5%; in assay [2], 103%; in assay [3], 113%; in assay [4], 105%; in assay [5], 102%; in assay [6] it was 62.3%. Also, the growth in assay [7] was 76%; in assay [8], 90.5%; in [9], 105%; in assay [10], 113%; in assay [11], 112%; in assay [12] it was 73.2%. The growth was 89% in assay [13]; 96.8% in assay [14]; 107% in [15]; 76.7% in [16]; 110% in [17]; 92.1% in assay [18]. Besides, in assay [19], the growth was 98.2%.
In the case of `Clc1ccc(C2CC(c3cccc(Nc4ccncc4)c3)=NN2c2ccc(Cl)cc2)cc1` (configuration not stated), the growth in assay [1] was 47.7%; in assay [2], 91.9%; in [3] it was 54.9%; in assay [4] it was -44.4% (active); in assay [5], -81% (active); in assay [6], 46.3%. The growth in [7] was -44% (active); in assay [8], 9.48% (active); in [9], -71.7% (active); in assay [10], -61.5% (active); in assay [11], 17.6%; in assay [12], -1.93% (active). Also, the growth is -64.4% (active) in assay [13]; 19% in [14]; 60.2% in [15]; -79.2% (active) in [16]; 71.2% in assay [17]; 64.7% in [18]. For the same compound, the growth in assay [19] was -80.1% (active).
Turning to `CN1CCN(c2c(F)cc(NC3=C(Cl)C(=O)c4ncccc4C3=O)cc2F)CC1`, the growth in assay [1] was 82.8%; in assay [2], 97.1%; in assay [3] it was 108%; in assay [4] it was 111%; in assay [5] it was 107%; in assay [6] it was 41%. The growth was -9.58% (active) in [7]; 109% in [8]; 101% in assay [9]; 64.7% in assay [10]; 103% in assay [11]; 2.2% (active) in assay [12]. The growth was -6.37% (active) in assay [13]; 84.2% in assay [14]; 93.3% in [15]; 117% in assay [16]; 98.1% in assay [17]; 69.3% in [18]. In addition, the growth in assay [19] is 76.5%.
On to `O=C1c2cccnc2C(=O)c2nc3cc(N4CCN(C5CC5)CC4)ccc3nc21`, for which the growth was -56.5% (active) in assay [1]; -49.1% (active) in assay [2]; -96.7% (active) in assay [3]; -56.6% (active) in assay [4]; -54.1% (active) in assay [5]; 62.5% in [6]. Besides, the growth is -50.5% (active) in [7]; -53.3% (active) in assay [8]; 28.1% in [9]; -68.3% (active) in assay [10]; -75.9% (active) in [11]; 0.866% (active) in assay [12]. Also, the growth is -100% (active) in assay [13]; 15.1% in assay [14]; 12.5% in [15]; -88.9% (active) in [16]; -99.4% (active) in assay [17]; -84.5% (active) in assay [18]. In assay [19], the growth was -91.2% (active).
Take `COc1cc2nc(-c3ccc(-c4nn[nH]n4)cc3)[nH]c(=O)c2cc1OC`: the growth in [1] is 93.7%; in [2], 106%; in assay [3], 176%; in [4], 99.3%; in assay [5], 115%; in assay [6] it was 132%. The growth in [7] is 96.1%; in [8], 30.5%; in [9] it was 104%; in [10] it was 117%; in [11], 114%; in assay [12], 109%. Also, the growth is 215% in [13]; 119% in assay [14]; 99.9% in assay [15]; 122% in assay [16]; 99.5% in [17]; 122% in [18]. Also, the growth in assay [19] was 102%.
Take `COc1ccc(C2=NN(C(C)=O)C(c3cn(Cc4ccc(Cl)cc4)c4ccccc34)C2)cc1` (configuration not stated): the growth in [1] was 73.3%; in [2], 67.6%; in assay [3], 83.1%; in [4], 85.7%; in assay [5], 86.9%; in assay [6], 61.2%. Besides, the growth in assay [7] is 69.5%; in [8], 64.6%; in assay [9], 89.4%; in [10], 115%; in [11], 97.4%; in assay [12] it was 52.6%. Further, the growth was 72.2% in assay [13]; 78.7% in assay [14]; 79.9% in assay [15]; 85.6% in [16]; 82.1% in [17]; 81.7% in [18]. Moreover, the growth in assay [19] was 99.4%.
Take `COc1ccc2c(c1)OC1=C(C(=O)OC1)C2c1cc(OC)c(OC)c(OC)c1` (configuration not stated): the growth in [1] is 31.8%; in assay [2] it was 26.8%; in assay [3], 52.6%; in [4] it was 33.2%; in assay [5], 5.28% (active); in assay [6], 74.8%. The growth is -32.5% (active) in assay [7]; 20.7% in [8]; 36.8% in assay [9]; 1.87% (active) in assay [10]; 6.88% (active) in [11]; 14.1% in assay [12]. Moreover, the growth in assay [13] is 61.1%; in assay [14] it was 42.7%; in assay [15] it was 32%; in [16] it was 8.32% (active); in [17] it was 0.966% (active); in [18] it was 39.6%. In addition, the growth in [19] was 10.2%.
